From the supplement of paper PMC8728848
This is one part of a sample in which the strongest signals are shown more often than they occur.

Legend:
Assay in all cases: glycan array binding signal (z-score within array); higher = stronger binding
Details in all cases: glycan notation: IUPAC condensed, linker removed
[1] = molecular target: Fuc(a1-2)Gal(b1-4)GlcNAc(b1-2)Man(a1-3)[Fuc(a1-2)Gal(b1-4)GlcNAc(b1-2)Man(a1-6)]Man(b1-4)GlcNAc(b1-4)[Fuc(a1-6)]GlcNAc
Procedure, shortened: (§1)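 Glycan array data were curated from 3228 arrays in the Consortium for Functional Glycomics database and kept only where the protein sequence was available. Glycan names were converted to IUPAC-condensed notation, and columns mapping to the same glycan were averaged. The binding signal is a within-array Z-score, averaged across arrays of the same protein sequence at different concentrations or buffers and across linkers. Negative Z-scores can be read as non-binding.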

[2] = molecular target: Fuc(a1-2)[Gal(a1-3)]Gal(b1-3)GalNAc
Procedure, shortened: as §1

[3] = molecular target: Fuc(a1-2)[Gal(a1-4)]Gal(b1-4)GlcNAc
Procedure, shortened: as §1

[4] = molecular target: Fuc(a1-2)[GalNAc(a1-3)]Gal(b1-4)Glc
Procedure, shortened: as §1

[5] = molecular target: Fuc(a1-2)[GalNAc(a1-3)]Gal(b1-4)[Fuc(a1-3)]GlcNAc(b1-3)GalNAc
Procedure, shortened: as §1

[6] = molecular target: Fuc(a1-3)[GalNAc(b1-4)]GlcNAc
Procedure, shortened: as §1

Gal(a1-3)GalNAc = molecular target: Gal(a1-3)GalNAc
Procedure, shortened: as §1

[7] = molecular target: Gal(a1-3)[Gal(a1-4)]Gal(b1-4)GlcNAc
Procedure, shortened: as §1

Gal(a1-4)Gal(b1-4)Glc = molecular target: Gal(a1-4)Gal(b1-4)Glc
Procedure, shortened: as §1

Gal(b1-2)Gal = molecular target: Gal(b1-2)Gal
Procedure, shortened: as §1

[8] = molecular target: Gal(b1-3)GalNAc(b1-4)Gal(b1-4)Glc
Procedure, shortened: as §1

Gal(b1-3)GlcNAc = molecular target: Gal(b1-3)GlcNAc
Procedure, shortened: as §1

[9] = molecular target: Gal(b1-3)GlcNAc(b1-2)Man(a1-3)[Gal(b1-3)GlcNAc(b1-2)Man(a1-6)]Man(b1-4)GlcNAc(b1-4)GlcNAc
Procedure, shortened: as §1

[10] = molecular target: Gal(b1-3)GlcNAc(b1-3)Gal(b1-4)Glc
Procedure, shortened: as §1

[11] = molecular target: Gal(b1-3)GlcNAc(b1-3)Gal(b1-4)GlcNAc(b1-3)Gal(b1-4)GlcNAc(b1-2)[Gal(b1-3)GlcNAc(b1-3)Gal(b1-4)GlcNAc(b1-3)Gal(b1-4)GlcNAc(b1-6)]Man(a1-6)[Gal(b1-3)GlcNAc(b1-3)Gal(b1-4)GlcNAc(b1-3)Gal(b1-4)GlcNAc(b1-2)Man(a1-3)]Man(b1-4)GlcNAc(b1-4)[Fuc(a1-6)]GlcNAc
Procedure, shortened: as §1

[12] = molecular target: Gal(b1-3)GlcNAc(b1-6)[Gal(b1-3)]GalNAc
Procedure, shortened: as §1

[13] = molecular target: Gal(b1-3)[Fuc(a1-4)]GlcNAc(b1-2)Man(a1-3)[Gal(b1-3)[Fuc(a1-4)]GlcNAc(b1-2)Man(a1-6)]Man(b1-4)GlcNAc(b1-4)[Fuc(a1-6)]GlcNAc
Procedure, shortened: as §1

[14] = molecular target: Gal(b1-3)[Fuc(a1-4)]GlcNAc(b1-6)GalNAc
Procedure, shortened: as §1

[15] = molecular target: Gal(b1-4)GlcNAc(b1-2)Man(a1-6)[GlcNAc(b1-2)Man(a1-3)]Man(b1-4)GlcNAc(b1-4)GlcNAc
Procedure, shortened: as §1

[16] = molecular target: Gal(b1-4)GlcNAc(b1-3)Gal(b1-4)Glc
Procedure, shortened: as §1

[17] = molecular target: Gal(b1-4)GlcNAc(b1-3)Gal(b1-4)GlcNAc(b1-2)Man(a1-3)[Gal(b1-4)GlcNAc(b1-3)Gal(b1-4)GlcNAc(b1-2)Man(a1-6)]Man(b1-4)GlcNAc(b1-4)GlcNAc
Procedure, shortened: as §1

[18] = molecular target: Gal(b1-4)GlcNAc(b1-3)Gal(b1-4)GlcNAc(b1-3)Gal(b1-4)GlcNAc(b1-3)Gal(b1-4)GlcNAc(b1-2)Man(a1-3)[Gal(b1-4)GlcNAc(b1-3)Gal(b1-4)GlcNAc(b1-3)Gal(b1-4)GlcNAc(b1-3)Gal(b1-4)GlcNAc(b1-2)Man(a1-6)]Man(b1-4)GlcNAc(b1-4)[Fuc(a1-6)]GlcNAc
Procedure, shortened: as §1

[19] = molecular target: Gal(b1-4)GlcNAc(b1-3)GalNAc
Procedure, shortened: as §1

Gal3S(b1-4)Glc6S = molecular target: Gal3S(b1-4)Glc6S
Procedure, shortened: as §1

[20] = molecular target: Gal3S(b1-4)[Fuc(a1-3)]Glc6S
Procedure, shortened: as §1

[21] = molecular target: GalNAc(b1-3)Gal(a1-4)Gal(b1-4)GlcNAc
Procedure, shortened: as §1

GalNAc(b1-4)GlcNAc = molecular target: GalNAc(b1-4)GlcNAc
Procedure, shortened: as §1

GalNAc4S6S(b1-4)GlcNAc = molecular target: GalNAc4S6S(b1-4)GlcNAc
Procedure, shortened: as §1

[22] = molecular target: GlcNAc(a1-3)Gal(b1-4)GlcNAc
Procedure, shortened: as §1

[23] = molecular target: GlcNAc(a1-4)Gal(b1-4)GalNAc
Procedure, shortened: as §1

[24] = molecular target: GlcNAc(b1-3)Gal(b1-4)GlcNAc(b1-6)[Gal(b1-3)]GalNAc
Procedure, shortened: as §1

[25] = molecular target: GlcNAc(b1-4)GlcNAc(b1-4)GlcNAc
Procedure, shortened: as §1

Kdn(a2-6)Gal(b1-4)GlcNAc = molecular target: Kdn(a2-6)Gal(b1-4)GlcNAc
Procedure, shortened: as §1

[26] = molecular target: Man(a1-2)Man(a1-6)[Man(a1-3)]Man(a1-6)[Man(a1-2)Man(a1-2)Man(a1-3)]Man(b1-4)GlcNAc(b1-4)GlcNAc
Procedure, shortened: as §1

[27] = molecular target: Neu5Ac(a2-3)Gal(b1-4)GlcNAc(b1-2)Man(a1-3)[Neu5Ac(a2-3)Gal(b1-4)GlcNAc(b1-2)Man(a1-6)]Man(b1-4)GlcNAc(b1-4)GlcNAc
Procedure, shortened: as §1

[28] = molecular target: Neu5Ac(a2-3)Gal(b1-4)GlcNAc(b1-3)[Neu5Ac(a2-3)Gal(b1-4)GlcNAc(b1-6)]GalNAc
Procedure, shortened: as §1

[29] = molecular target: Neu5Ac(a2-3)Gal(b1-4)GlcNAc(b1-6)GalNAc
Procedure, shortened: as §1

[30] = molecular target: Neu5Ac(a2-3)Gal(b1-4)GlcNAc6S
Procedure, shortened: as §1

[31] = molecular target: Neu5Ac(a2-3)[GalNAc(b1-4)]Gal(b1-4)GlcNAc
Procedure, shortened: as §1

[32] = molecular target: Neu5Ac(a2-8)Neu5Ac(a2-3)Gal(b1-4)Glc
Procedure, shortened: as §1

[33] = molecular target: Neu5Ac(b2-6)Gal(b1-4)GlcNAc
Procedure, shortened: as §1

[34] = molecular target: Neu5Gc(b2-6)Gal(b1-4)GlcNAc
Procedure, shortened: as §1

B1: AT1G15820(2) (Arabidopsis thaliana), Q9LMQ2 (protein)
chain: MAMAVSGAVLSGLGSSFLTGGKRGATALASGVGTGAQRVGRKTLIVAAAAAQPKKSWIPAVKGGGNFLDPEWLDGSLPGDFGFDPLGLGKDPAFLKWYREAELIHGRWAMAAVLGIFVGQAWSGVAWFEAGAQPDAIAPFSFGSLLGTQLLLMGWVESKRWVDFFNPDSQSVEWATPWSKTAENFANYTGDQGYPGGRFFDPLGLAGKNRDGVYEPDFEKLERLKLAEIKHSRLAMVAMLIFYFEAGQGKTPLGALGL
glycan array binding signal (z-score) [1]: -0.613
glycan array binding signal (z-score) [2]: -0.022
glycan array binding signal (z-score) [3]: 1.93
glycan array binding signal (z-score) [4]: -0.507
glycan array binding signal (z-score) [5]: 6.82
glycan array binding signal (z-score) [6]: 1.79
glycan array binding signal (z-score) (Gal(a1-3)GalNAc): 3.12
glycan array binding signal (z-score) [7]: 9.8
glycan array binding signal (z-score) (Gal(a1-4)Gal(b1-4)Glc): 2.16
glycan array binding signal (z-score) (Gal(b1-2)Gal): 0.453
glycan array binding signal (z-score) [8]: 2.89
glycan array binding signal (z-score) (Gal(b1-3)GlcNAc): 0.12
glycan array binding signal (z-score) [9]: 0.477
glycan array binding signal (z-score) [10]: -0.032
glycan array binding signal (z-score) [11]: 1.41
glycan array binding signal (z-score) [12]: 0.112
glycan array binding signal (z-score) [13]: -0.308
glycan array binding signal (z-score) [14]: -0.229
glycan array binding signal (z-score) [15]: 0.324
glycan array binding signal (z-score) [16]: -0.362
glycan array binding signal (z-score) [17]: 0.779
glycan array binding signal (z-score) [18]: 0.197
glycan array binding signal (z-score) [19]: -0.445
glycan array binding signal (z-score) (Gal3S(b1-4)Glc6S): 0.421
glycan array binding signal (z-score) [20]: 1.96
glycan array binding signal (z-score) [21]: 3.99
glycan array binding signal (z-score) (GalNAc(b1-4)GlcNAc): 8.56
glycan array binding signal (z-score) (GalNAc4S6S(b1-4)GlcNAc): -0.032
glycan array binding signal (z-score) [22]: -0.384
glycan array binding signal (z-score) [23]: 0.069
glycan array binding signal (z-score) [24]: -0.16
glycan array binding signal (z-score) [25]: -0.425
glycan array binding signal (z-score) (Kdn(a2-6)Gal(b1-4)GlcNAc): -0.581
glycan array binding signal (z-score) [26]: -0.821
glycan array binding signal (z-score) [27]: -0.363
glycan array binding signal (z-score) [28]: 0.172
glycan array binding signal (z-score) [29]: -0.315
glycan array binding signal (z-score) [30]: -0.028
glycan array binding signal (z-score) [31]: -0.469
glycan array binding signal (z-score) [32]: -0.326
glycan array binding signal (z-score) [33]: -0.408
glycan array binding signal (z-score) [34]: -0.566
